The test system of assay [1] is MKL-2. The assay is described as follows: qHTS assay to identify novel small-molecules to repurpose for Merkel cell carcinoma treatment (AID 1296009). Also: nearly all actives have a fitted effect of over 60% in size. Also: potency is read from the fitted curve at half-maximal effect. Conditions: MCC and control cell lines, CellTiter-Glo viability, 72 h; series mostly up to 46 µM. Summed up: (§1)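 Cells were treated for 72 hr at 37 degree celsius with compounds in 8- or 11-point dose response. Viability was read by CellTiter-Glo luminescence, normalized to no-cell (cytotoxicity) and DMSO controls.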

The test system of assay [2] is NIH3T3. Described as above. The settings on record: MCC and control cell lines, CellTiter-Glo viability, 72 h; at 44.8 µM (top of the series) unless noted. Summed up: as §1
The subject of assay [3] is UISO. The assay is described as above. Conditions: MCC and control cell lines, CellTiter-Glo viability, 72 h; series mostly up to 46 µM. In short, it runs like this: as §1
(In ATP-based viability assays light output follows the ATP content of the culture.)

Assay [4] concerns WaGa. The description is as above. The settings on record: MCC and control cell lines, CellTiter-Glo viability, 72 h; series mostly up to 46 µM. In short, it runs like this:
as §1

Assay [5] relates to C33A. Put plainly: Primary qHTS to identify gynecologic anti-cancer compounds using libraries of approved drugs and bioactive compounds (AID 1345084). Also: nearly all actives have a fitted effect of over 55% in size. Conditions: Gynecologic cancer cell panel viability, ATPlite luminescence, 48 h; series mostly up to 57.5 µM. Summed up: (§2)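 Measured: luminescence after ATPlite addition (15 min, RT). Exposure: 48 h, 37 C, 5% CO2.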
Assay [6] deals with CAOV3. The description is as above. Conditions: Gynecologic cancer cell panel viability, ATPlite luminescence, 48 h; series mostly up to 57.5 µM. Summed up:
as §2

In assay [7] the test system is CASKI. The assay is described as above. The settings on record: Gynecologic cancer cell panel viability, ATPlite luminescence, 48 h; series mostly up to 57.5 µM. Summed up:
as §2

In assay [8] the test system is Es-2. The assay is described as above. Conditions: Gynecologic cancer cell panel viability, ATPlite luminescence, 48 h; series mostly up to 57.5 µM. In short, it runs like this:
as §2

Assay [9] concerns HeLa. The assay is described as above. The settings on record: Gynecologic cancer cell panel viability, ATPlite luminescence, 48 h; series mostly up to 57.5 µM. Summed up: as §2
Assay [10] deals with JEG-3. The assay is described as above. Conditions: Gynecologic cancer cell panel viability, ATPlite luminescence, 48 h; series mostly up to 57.5 µM. In short, it runs like this:
as §2

In assay [11] the test system is OV90. The assay is described as above. The settings on record: Gynecologic cancer cell panel viability, ATPlite luminescence, 48 h; series mostly up to 57.5 µM. In short, it runs like this: as §2
Assay [12] concerns PA-1. The description is as above. The settings on record: Gynecologic cancer cell panel viability, ATPlite luminescence, 48 h; series mostly up to 57.5 µM. Summed up: as §2
Assay [13] deals with SKOV3. Described as above. The settings on record: Gynecologic cancer cell panel viability, ATPlite luminescence, 48 h; series mostly up to 57.5 µM. In short, it runs like this:
as §2

Assay [14] concerns Tov-21-G. The description is as above. Conditions: Gynecologic cancer cell panel viability, ATPlite luminescence, 48 h; series mostly up to 57.5 µM. In short, it runs like this:
as §2

Assay [15] has as its system Tov112D. Described as above. Conditions: Gynecologic cancer cell panel viability, ATPlite luminescence, 48 h; series mostly up to 57.5 µM. Summed up:
as §2

The subject of assay [16] is MKL-1. The assay is described as follows: qHTS assay to identify novel small-molecules to repurpose for Merkel cell carcinoma treatment (AID 1296009). Also: nearly all actives have a fitted effect of over 60% in size. Also: potency is read from the fitted curve at half-maximal effect. The settings on record: MCC and control cell lines, CellTiter-Glo viability, 72 h; series mostly up to 46 µM. In short, it runs like this: as §1
A short description of assay [17]: Drug repurposing screens with cells derived from glioblastoma tumor samples (AID 1345199). Also: nearly all actives have a fitted effect of over 40% in size. Also: potency is read from the fitted curve at half-maximal effect. Conditions: GBM patient neurospheres viability, ATP luminescence, 48 h. Summed up:
(§3)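 Four patient lines of CD133+ GBM neurospheres were screened at several concentrations; hits were retested in those lines plus three slower-growing GBM lines, using 48-hour treatment and ATP-based viability.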

Assay [18] deals with astro. The assay is described as above. Conditions: viability, ATP luminescence, 48 h; series mostly up to 45.9 µM. Summed up:
as §3

Assay [19] deals with Hek293T. The assay is described as follows: Primary qHTS to identify gynecologic anti-cancer compounds using libraries of approved drugs and bioactive compounds (AID 1345084). Also: nearly all actives have a fitted effect of over 55% in size. The settings on record: Gynecologic cancer cell panel viability, ATPlite luminescence, 48 h, control line for the selectivity index; series mostly up to 57.5 µM. In short, it runs like this: as §2
In general terms: In qHTS, concentration-response curves come from the screen itself.

Assay [20] in a line: qHTS assay to identify inhibitors of the type 1 interferon - major histocompatibility complex class I in skeletal muscle: Counter screen cell viability and HiBit confirmation (AID 1347412). Also: nearly all actives have a fitted effect of over 60% in size. The settings on record: iHSKM muscle cells + IFN-b, HiBiT or CellTiter-Glo, 24 h, at 45.9 µM (top of the series). Summed up: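 Luminescence read-out: Nano-Glo HiBiT lytic signal from C-terminally HiBiT-tagged HLA-B in CRISPR-edited human myoblasts, plus CellTiter Glo ATP as viability counter screen. IFN-beta 4.0 ng/ml; 24 hrs treatment at 37 C, 5% CO2.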

[21] abbreviates: at 45.9 µM (top of the series), tumour line B.
Where [22] appears, read: at 45.9 µM (top of the series), tumour line D.
Setting [23] is: at 46 µM (top of the series), tumour line A.
The mark [24] stands for this setting: at 46.1 µM (top of the series), tumour line C.

“And” between values parts separate entries of the source, which are not always exact repeats. Equal values may be shown once. Inconclusive results are not listed. The source made the active and inactive calls. Calls follow the shape of the dose curve; as a rule, active = well fitted curve in the direction sought with a large enough effect; inconclusive = small, poorly fitted or top-dose-only effect, or another doubt; inactive = no such curve, though single readings can be large; an effect the other way counts as inactive or inconclusive.
% is scaled to controls: 0 for no effect and ±100 for the full control effect.

For `CN(C)C(=O)[C@H](O)[C@H](Cc1ccccc1)NC(=O)c1cc2cc(Cl)ccc2[nH]1`, the Potency result in assay [1], in [4], in assay [5], in [6], in assay [7] and in [8] was “inactive” in each case. Moreover, the Potency entry in assay [9], in assay [10], in assay [11], in [12], in [13] and in assay [14] was “inactive” throughout. Further, the Potency entry in assay [15] is “inactive”. Moreover, the result in assay [2] was inactive. Moreover, the Potency in [3] is 4.18 µM (active).

In the case of `CC(C)[N+]1(C)[C@@H]2CC[C@H]1CC(OC(=O)C(CO)c1ccccc1)C2` (stereo partly specified), the Potency entry in [16], in assay [3] and in assay [18] was “inactive” each time. For the same compound, in [2], the call was inactive. For the same compound, the Potency in assay [4] was 18.7 µM (active). The activity, negative = cell killing in [17] (setting [21]) is -10.3% (inactive) and -8.73% (inactive); in [17] (setting [22]) it was -5.23% (inactive) and -7.38% (inactive); in assay [17] (setting [23]) it was -16.8% (inactive); in assay [17] (setting [24]), 14% (inactive) and -28.4% (inactive).

Consider `CCOC(=O)C(C)Oc1cccc2c(=O)n(CC(=O)Nc3ccc4c(c3)OCCO4)ccc12` (stereo unspecified), for which the Potency result in assay [16], in assay [3] and in assay [4] was “inactive” in each case.

For the compound `O=C(O)c1cc(=O)c2c(OCC(O)COc3cccc4oc(C(=O)O)cc(=O)c34)cccc2o1`, the Potency result in [5], in assay [6], in assay [7], in assay [8], in [9] and in [19] was “inactive” in each case. In addition, the Potency entry in assay [11], in [12], in assay [13], in assay [14], in [15] and in assay [18] was “inactive” each time. Further, the activity, negative = cell killing in assay [17] (setting [21]) was -3.77% (inactive); in assay [17] (setting [22]), -23.3% (inactive); in assay [17] (setting [23]) it was -3.33% (inactive); in [17] (setting [24]), 5.01% (inactive).

As to `C[C@H](Cc1ccc(O)c(O)c1)[C@@H](C)Cc1ccc(O)c(O)c1`, the values for the Potency in [16], in [1] and in assay [4] were 11.8 µM (active), 18.7 µM (active) and 18.7 µM (active), respectively.

On to `CC(=O)N1CCN(c2ccc(OC[C@H]3CO[C@](Cn4ccnc4)(c4ccc(Cl)cc4Cl)O3)cc2)CC1`, for which the Potency entry in [18] was “inactive”.

Consider `O=C1CCc2ccc(OCCCCN3CCN(c4cccc(Cl)c4Cl)CC3)cc2N1`, for which the Potency entry in assay [16], in assay [3], in assay [4], in [5], in [6] and in assay [7] was “inactive” in each case. Besides, the Potency result in assay [9], in assay [10], in assay [11], in assay [13], in assay [14] and in assay [15] was “inactive” in each case. In addition, the activity, negative = cell killing in [17] (setting [24]) is -16.8% (inactive). The Potency in [17] (tumour line A) is 3.98 µM (active); in assay [17] (tumour line B) it was 22.4 µM (active); in [18], 31.6 µM (active).

As for `CC1(C)CCC(C)(C)c2cc(NC(=O)c3ccc(C(=O)O)cc3)ccc21`, the Potency entry in [16], in assay [3], in assay [4], in [5], in assay [6] and in [7] was “inactive” each time. Besides, the Potency entry in assay [8], in [9], in [19], in assay [10], in assay [11] and in [12] was “inactive” throughout. Besides, the Potency result in [14] and in assay [15] was “inactive” in each case. Further, in assay [2], the compound was called inactive. Moreover, the activity, negative = cell killing is -10.2% (inactive) in assay [17] (setting [21]), -17.2% (inactive) in [17] (setting [22]) and -36.1% (inactive) in assay [17] (setting [23]). Moreover, the activity change, negative = inhibition in assay [20] (HiBiT) is 1.95% (inactive); in assay [20] (Viability), -0.914% (inactive).

Consider `Cc1cccc(C)c1OCC(=O)N[C@@H](Cc1ccccc1)[C@@H](O)C[C@H](Cc1ccccc1)NC(=O)[C@H](C(C)C)N1CCCNC1=O`, for which the Potency entry in assay [5], in [6], in assay [7], in [8], in [9] and in assay [19] was “inactive” in each case. Besides, the Potency entry in [10], in assay [11], in assay [12], in [13], in assay [14] and in [15] was “inactive” throughout. In addition, the Potency result in assay [18] is “inactive”.
